Compounds with a hit are over-represented: about 19% of the library has one in this group of screens.
TDP1 cell noCPT: qHTS for Inhibitors of human tyrosyl-DNA phosphodiesterase 1 (TDP1): qHTS in cells in absence of CPT | actives 15% (n = 420,000) | Potency, µM (highest dose often 46.2 µM), for inactives: top-dose activity change, negative = growth inhibition, most hits filed as inhibitors | DT40 Tdp1-/- hTDP1 cells, no CPT, ATP luminescence, 48 h | AID 686978, 2013; note: potency is the fitted concentration of half-maximal effect; % is set by controls: 0 for no effect and ±100 for the full control effect; nearly all actives have a fitted effect of over 55% in size
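Readout: luminescence from CellTiter-Glo after 30 min in the dark at RT. Cells: DT40 Tdp1-/- with stable hTDP1, 400/well. Exposure: compounds alone, ≥48 hr, 37 °C.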
TGFb inhibitor: TGF-b pathway inhibition | HepG2 CAGA-GFP TGF-b/SMAD3 reporter, GFP fluorescence, 18 h; TGF-beta stimulated, 500 pg/mL final | Potency, µM (top dose mostly 46.1 µM), for inactives: top-dose activity, negative = inhibition, hits mostly inhibitors | actives 1.2% (n = 410,000) | AID 588855; note: potency is the fitted concentration of half-maximal effect; % is set by controls: 0 for no effect and ±100 for the full control effect; nearly all actives have a fitted effect of over 65% in size
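Smad-responsive CAGA-GFP expression was quantified in HEPG2 cells exposed to compounds and 500 pg/mL final TGF-beta for 18 h at 37 degrees C; unstimulated wells defined full inhibition.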
TDP1 block: blocks human tyrosyl-DNA phosphodiesterase 1; recombinant TDP1, AlphaScreen DNA substrate cleavage; actives 0.28% (n = 350,000); Potency, µM (top dose mostly 130 µM), without a hit: at the highest dose activity change, negative = inhibition, hits mostly inhibitors; AID 485290; Q9NUW8; note: potency is the fitted concentration of half-maximal effect; % is set by controls: 0 for no effect and ±100 for the full control effect; nearly all actives have a fitted effect of over 40% in size
Target sequence (Q9NUW8 whole entry, looked up): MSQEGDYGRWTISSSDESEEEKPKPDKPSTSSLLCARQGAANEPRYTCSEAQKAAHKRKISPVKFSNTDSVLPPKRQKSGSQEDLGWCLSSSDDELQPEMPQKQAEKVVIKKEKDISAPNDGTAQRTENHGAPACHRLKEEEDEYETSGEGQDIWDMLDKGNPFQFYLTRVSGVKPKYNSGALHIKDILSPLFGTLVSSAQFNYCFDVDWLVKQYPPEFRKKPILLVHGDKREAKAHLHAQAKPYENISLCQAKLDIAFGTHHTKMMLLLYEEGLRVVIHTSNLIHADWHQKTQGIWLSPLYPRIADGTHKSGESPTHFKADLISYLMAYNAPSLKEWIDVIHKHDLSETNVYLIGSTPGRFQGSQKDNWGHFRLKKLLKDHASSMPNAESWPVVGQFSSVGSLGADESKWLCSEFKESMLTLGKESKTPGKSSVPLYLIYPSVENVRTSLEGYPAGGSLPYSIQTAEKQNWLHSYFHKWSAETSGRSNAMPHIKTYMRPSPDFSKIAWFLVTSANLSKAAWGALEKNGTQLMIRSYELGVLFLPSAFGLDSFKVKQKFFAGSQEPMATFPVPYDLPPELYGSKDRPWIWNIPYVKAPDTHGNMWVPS
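Compounds were preincubated with Tdp1 (1 nM final) for 15 min at room temperature before substrate (15 nM final) started a 5 min reaction; beads (10 ug/ml final) were then added for 10 min before AlphaScreen detection.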
IL-1B inflam inh: inhibitors of inflammasome signaling (IL-1 beta secretion). actives 4.7% (n = 360,000). THP-1 LPS/ATP IL-1B secretion, AlphaLISA, 16 h; active compounds read low. activity change, % at 57.5 µM; in the data active = activity change below about -50%; inconclusive = mostly about -30% to -49%; note: % is set by controls: 0 for no effect and ±100 for the full control effect
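Secreted IL-1B measured by AlphaLISA bead assay after 16 h compound exposure of THP-1 cells; compounds (final up to 57.5 uM) added 1 h before LPS (250 ng/mL) and ATP (1.25 mM) stimulation; lower signal means less secretion.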
HepG2 viability: counter-screen for TGF-b inhibitors: cytotoxicity in HepG2 cells; actives 0.76% (n = 410,000); AID 588856; HepG2 CAGA-GFP viability, ATP luminescence, 18 h; Potency, µM (doses to about 46.1 µM), for the others: at the top dose activity change, negative = cytotoxicity, hits mostly cytotoxic; note: potency is the fitted concentration of half-maximal effect
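CellTiter-Glo luminescence gave cytotoxicity after 18 hours at 37 degrees C. The cells were HepG2 CAGA-GFP in 1% FBS DMEM, stimulated with 500 pg/mL TGF-beta after compound addition. %Activity was normalised to no-cell wells (complete cell-killing) and DMSO (no toxicity), and curves were fitted and classified.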
TDP1 cell CPT: DT40-hTDP1 cell growth loss with CPT. chicken DT40 Tdp1-/-;hTDP1 cells + 20 nM CPT, ATP luminescence, 48 h. Potency, µM (top dose mostly 46.2 µM), without a hit: at the top dose activity change, negative = growth inhibition, hits mostly inhibitors. actives 12% (n = 420,000). AID 686979; note: potency is the fitted concentration of half-maximal effect; % is set by controls: 0 for no effect and ±100 for the full control effect; nearly all actives have a fitted effect of over 55% in size
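Chicken DT40 Tdp1-/- cells complemented with human TDP1, 400 cells/well, exposed to compounds plus 20 nM camptothecin for at least 48 h at 37 C; viability read as ATP content by CellTiter-Glo luminescence.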
* hit, by the source's call; ? = inconclusive; nt = no result shown; [ ] = dose if it differs, or a comment. Unless noted, calls come from the whole dose curve; as a rule, active = well fitted curve in the direction sought with a large enough effect; inconclusive = small, poorly fitted or top-dose-only effect, or another doubt; inactive = no such curve, though single readings can be large; an effect the other way counts as inactive or inconclusive.

SMILES	TDP1 cell noCPT	TGFb inhibitor	TDP1 block	IL-1B inflam inh	HepG2 viability	TDP1 cell CPT
CCN(CC)CCN(Cc1cc2cc3c(cc2[nH]c1=O)OCCO3)C(=S)NC	-21%	0%	nt	-25	-16%	?
O=C(NCc1ccc(F)cc1)c1cc(C2CCCN(C(=O)CCCc3ccccc3)C2)on1 (centres undefined)	?	5%	nt	?	-26%	23µM*
CCCOc1ccc(-c2c(C(=O)N/N=C/C3CCCCC3)nnn2-c2nonc2N)cc1	12µM*	-25%	0%	8	-9%	26µM*
CCOc1ccc(NC(=O)COC(=O)CC2CC3CCC2C3)cc1 (centres undefined)	9%	-6%	-6%	0	-11%	-3%
CCOc1ccccc1NC1=CC(=O)CC(c2ccccc2)C1 (centres undefined)	13µM*	5%	6%	19	2%	?
CCCCn1c(SCC(=O)NCCCOC)nc2c(sc3ccccc32)c1=O	-13%	-3%	1%	nt	-9%	-8%
CCOc1ccc2c(c1)c(=O)c(C(=O)c1ccccc1)cn2Cc1ccccc1	15µM*	-21%	2%	nt	-27%	21µM*
CC12CCC(C(=O)N/N=C/c3ccc(O)cc3O)(OC1=O)C2(C)C (centres undefined)	10µM*	-3%	6%	161	14%	10µM*
CCCCCCC[n+]1c(/C=C/c2ccc(N(C)C)cc2)sc2ccccc21	0.28µM*	?	nt	nt	-96%	0.16µM*
C[C@]1(C(=O)NCc2cc(F)cc(C(F)(F)F)c2)C=C[C@@H](Cc2ccccc2)N1C(=O)c1ccccc1	?	?	1%	8	-14%	16µM*
CC(C)OCCCn1c(=O)c2ccccc2n2c(-c3cc(Cl)ccc3O)nnc12	18µM*	-22%	9%	nt	-22%	?
COc1cccc(/C=N/NC(=O)c2ccc([N+](=O)[O-])cc2Cl)c1O	4.6µM*	?	11%	69	-24%	4.6µM*
COc1cccc(C(=O)NC2CCN(C(=O)N3c4ccccc4Sc4ccccc43)CC2)c1	?	-23%	3%	-57*	-18%	?
Cc1ncc2c(c1CNC(=O)CN1CCCCC1)CCN(C(=O)c1ccc(F)cc1Cl)C2	-15%	nt	nt	nt	nt	6%[9.04 µM]
CCOc1ccc(N2CC(C(=O)Nc3ccc(S(=O)(=O)NCC4CCCO4)cc3)CC2=O)cc1 (centres undefined)	-17%	18%	5%	-13	14%	-4%
Cc1ccc(S(=O)(=O)N(CC(=O)Nc2ccc(C(C)C)cc2)Cc2ccccc2)cc1	?	-22%	-10%[12.3 µM]	nt	-25%	?
Cc1ccc(N(C(=O)c2csnn2)C(C(=O)NC2CCCCC2)c2ccncc2)c(C)c1 (centres undefined)	-27%	-2%	8%	-10	2%	-3%
CC(OC(=O)c1cccc(-n2cnnn2)c1)C(=O)c1ccccc1 (centres undefined)	-2%	1%	nt	11	6%	10%
CCc1nnc(NC(=O)CCC(=O)N2CCN(C3c4ccccc4-c4ccccc43)CC2)s1	?	4%	3%	-6	13%	?
O=C(CC1OCC2CCCN2C1=O)Nc1ccc([N+](=O)[O-])cc1 (centres undefined)	?	5%	7%	?	-1%	16µM*
COc1cc2c(C(F)(F)F)c(-c3ccc(C#N)cc3)oc(=O)c2cc1OC	-2%	-4%	1%	-4	3%	0%
CC(C)C(=O)Nc1ccc(-c2nc3ncccc3o2)cc1	?	11%	nt	?	2%	0%
CCCN(CC(=O)Nc1ccccc1C)C(=O)CCN1C(=O)c2cccc([N+](=O)[O-])c2C1=O	-19%	-5%	0%	-51*	-5%	6%
CCOc1ccc(/C=C2\SC(=O)N(CCNC(=O)C3COc4ccccc4O3)C2=O)cc1OC (centres undefined)	9.2µM*	?	2%	-53*	-3%	12µM*
C/C(Cn1cnc([N+](=O)[O-])n1)=N\NC(=O)c1ccncc1	10%	-11%	1%	25	-12%	-25%
SMILES	TDP1 cell noCPT	TGFb inhibitor	TDP1 block	IL-1B inflam inh	HepG2 viability	TDP1 cell CPT
Cn1c2ccccc2c(=O)c2ccc(-c3ccc4c(c3)OCO4)cc21	13µM*	-24%	nt	-8	-35%	?
Cc1cc2nc(-c3ccccc3)c(CC3CCCCC3)n2c(C)c1Br	15µM*	nt	nt	33	nt	23µM*
Cc1onc(-c2c(F)cccc2Cl)c1C(=O)N1CCN(S(C)(=O)=O)CC1	-2%	14%	8%	-4	-4%	-6%
O=C(COC(=O)c1nc(Cl)c(Cl)c(Cl)c1Cl)NCc1ccccc1	-16%	?	-1%	-89*	-23%	?
Fc1ccc(NCc2ccccc2-c2nnc(-c3ccccc3Cl)o2)cc1	?	-17%	8%	nt	-18%	1%
CC(C)C(NC(=O)C(C)N1C(=O)c2ccccc2C1=O)c1ccccc1 (centres undefined)	-5%	8%	nt	36	-10%	14%
CCN(C(=O)COC(=O)CNS(=O)(=O)c1ccc(SC)c([N+](=O)[O-])c1)C1CCCCC1	-12%	-29%	11%	21	-4%	-28%
Cc1nc2ccccn2c1-c1ccnn1S(=O)(=O)c1ccc(F)cc1	12µM*	?	3%	20	-37%	21µM*
C=CCn1c(SCc2nc3ccccc3c(=O)[nH]2)nc2scc(C3CC3)c2c1=O	16µM*	?	0%	14	-31%	15µM*
N#CC1CC(c2ccccc2)Nc2cc(Cl)ccc2N1 (centres undefined)	10µM*	?	10%	1	-84%	16µM*
C=CCn1c(C)cc(C2=NNC(=NC(C)(C)C)SC2)c1C	?	-11%	10%	-77*	-6%	?
CCCCN1CCNC[C@@H]1Cc1ccc(O)cc1	1%	0%	-3%	19	-11%	-10%
O=c1cc(-c2ccc(O)c(O)c2)oc2c1ccc1ccccc12	26µM*	?	-4%	0	-42%	16µM*
O=C(/C=C/c1ccncc1)c1ccc(NC(=O)c2ccccc2F)cc1	2.9µM*	13µM*	0%	-104*	5µM*	4.1µM*
